This note sets out measurements from PubChem BioAssay (NCATS).

A number with no mark means an inactive call. Inconclusive results are not listed. Activity calls are given as the source filed them. Unless noted, calls follow the shape of the dose curve; as a rule, active = well fitted curve in the direction sought with a large enough effect; inconclusive = small, poorly fitted or top-dose-only effect, or another doubt; inactive = no such curve, though single readings can be large; an effect the other way counts as inactive or inconclusive.

Assay [1] can be described thus: qHTS to identify inhibitors of the type 1 interferon - major histocompatibility complex class I in skeletal muscle: primary screen against the NCATS LOPAC collection (AID 1347405).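 Also: lytic HiBiT luminescence reporting HLA-B protein level; % is scaled to controls: 0 for no effect and ±100 for the full control effect.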 The gist of the method: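 Luminescence from HiBiT fused to endogenous HLA-B in CRISPR-engineered human myoblasts served as the read-out. Cells received 4.0 ng/ml IFN-beta plus compound (seven concentrations, 1:4.3 steps, highest 46 uM final) for 24 hrs before lytic detection.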
(Quantitative high-throughput screening tests each substance at several concentrations.)

The nature of assay [2]: qHTS to identify inhibitors of the type 1 interferon - major histocompatibility complex class I in skeletal muscle: primary screen against the NCATS Pharmaceutical Collection (AID 1347407).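 Also: luminescence of HiBiT knocked into endogenous HLA-B as interferon-induced MHC class I level; % is scaled to controls: 0 for no effect and ±100 for the full control effect.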 The method, boiled down: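 Immortalized human myoblasts (C25cl48) with HiBiT knocked into endogenous HLA-B*08:01 were stimulated with 4.0 ng/ml IFN-beta and treated with compounds ([…] top 46 uM) for 24 hrs at 37 C. HiBiT lytic luminescence read.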

Assay [3] is described as follows: qHTS for inhibitors of adenylyl cyclases using a fission yeast platform: a pilot screen against the NCATS LOPAC library (AID 1347410).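 Also: plate controls were DMSO vehicle for no effect and DPI positive control for full effect.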 The gist of the method:
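S. pombe CHP2027 (AC9-GNAS-PDE4D2) carrying PKA-repressed fbp1-GFP, incubated 18 h at 30C in EMM with LOPAC compounds at up to 57 uM. GFP gain-of-signal read by laser scanning cytometry; DMSO negative control.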

In assay [4] the target is Protein phosphatase 1D (Homo sapiens) (UniProt O15297). The experiment in a line: RapidFire Mass Spectrometry qHTS Assay for Modulators of WT P53-Induced Phosphatase 1 (WIP1) (AID 1347424).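 Also: amount of dephosphorylated VEPPL-S-QETFS peptide product formed by WIP1; series mostly up to about 63 µM; plate controls were DMSO wells for no effect and GSK830371 inhibitor control at 10 µM for full effect.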 The gist of the method: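 WIP1 (10 nM final) was preincubated 1 h at room temperature with compounds in Tris-HCl pH 7.5, 30 mM MgCl2, TCEP, EGTA, BSA; 2 uM VEPPL-pS-QETFS phosphopeptide was added for 5 min, quenched with formic acid, and dephosphorylated product quantified by RapidFire MS.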
Protein phosphatase 1D (Homo sapiens), sequence (O15297 whole entry, looked up): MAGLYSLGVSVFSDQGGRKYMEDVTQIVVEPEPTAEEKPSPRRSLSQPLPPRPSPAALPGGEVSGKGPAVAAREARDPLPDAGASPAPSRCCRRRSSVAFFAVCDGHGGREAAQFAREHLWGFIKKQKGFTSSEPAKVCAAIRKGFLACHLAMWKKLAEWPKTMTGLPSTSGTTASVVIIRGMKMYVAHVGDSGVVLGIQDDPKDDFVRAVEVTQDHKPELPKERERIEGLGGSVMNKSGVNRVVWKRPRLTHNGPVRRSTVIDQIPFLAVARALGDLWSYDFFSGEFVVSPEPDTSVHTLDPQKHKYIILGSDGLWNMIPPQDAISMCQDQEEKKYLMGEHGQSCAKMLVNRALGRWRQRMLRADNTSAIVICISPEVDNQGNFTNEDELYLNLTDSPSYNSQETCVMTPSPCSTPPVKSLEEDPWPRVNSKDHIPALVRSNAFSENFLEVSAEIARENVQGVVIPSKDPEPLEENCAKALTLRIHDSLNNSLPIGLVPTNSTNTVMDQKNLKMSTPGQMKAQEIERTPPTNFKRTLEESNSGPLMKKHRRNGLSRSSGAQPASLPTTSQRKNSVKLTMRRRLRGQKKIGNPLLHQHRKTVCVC

Assay [5] shares this target. The experiment in a line: Rhodamine-PBP qHTS Assay for Modulators of WT P53-Induced Phosphatase 1 (WIP1) (AID 1347425). Also: % of control where 0% means no effect. The method, boiled down:
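Steps: enzyme with Rh-PBP sensor and compounds, room-temperature incubation of 1 hr, baseline read, addition of VEPPL-pS-QETFS (10 uM final), kinetic fluorescence reads at 525/598 nm. Activity equals final minus baseline signal.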

Assay [6] can be described thus: Primary qHTS for inhibitors of La Crosse Virus (LACV) - induced cell death in SH-SY5Y cells (AID 1508616).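 Also: top concentration of the series differs between compounds; 0% = infected DMSO wells and 100% = uninfected DMSO wells; higher means more rescue of cells from virus-induced death.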 The gist of the method: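 Protection against LACV-induced cell death is scored in SH-SY5Y cells exposed to compounds and virus (0.01 MOI) for 6 days. Data normalized to virus-infected DMSO wells and virus-free DMSO wells.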
Assay [7] concerns the target Calcium and integrin-binding protein 1 (Homo sapiens) (UniProt Q99828). The experiment in a line: Validation qHTS for Identification of Calcium Integrin Binding protein 1 (CIB1) Competitor (AID 1508618). Also: % is scaled to controls: 0 for no effect and ±100 for the full control effect. The method, boiled down:
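In this qHTS validation, the LOPAC set (up to 114 uM) was tested for blocking CIB1 binding to a fluorescein-tagged alphaIIb peptide, with FP detection at 480/540 nm.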

For assay [8] the target is unchanged. The assay can be described thus: Primary qHTS for Identification of Calcium Integrin Binding Protein 1 (CIB1) Competitor (AID 1508620).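 Also: GST tagged CIB1 binding a fluorescein labelled alphaIIb integrin peptide tracer; top concentration of the series differs between compounds; % is scaled to controls: 0 for no effect and ±100 for the full control effect.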 The method, boiled down:
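Fluorescence polarization competition: CIB1-GST (1 uM final) preincubated with compound 15 min at room temperature, then FITC-labeled alphaIIb peptide (100 nM final) added for another 15 min. Polarization read at Ex 480/Em 540.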

Assay [9] in a line: Primary qHTS for small molecule stabilizers of the endoplasmic reticulum resident proteome: Secreted ER Calcium Modulated Protein (SERCaMP) assay (AID 1508630). Also: potency is read from the fitted curve at half-maximal effect. The gist of the method: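 GLuc-SERCaMP-expressing SH-SY5Y cells, pretreated 16 h with compound, are challenged with thapsigargin to empty ER calcium stores; after 4 h, coelenterazine is added directly to the medium and luminescence is imaged.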

Assay [10] concerns the target Single-stranded DNA cytosine deaminase (Homo sapiens) (UniProt Q9GZX7). The assay can be described thus: Validation qHTS assay for inhibitors of Activation Induced Cytidine Deaminase (AID): AID signal (AID 1347429). Also: % is scaled to controls: 0 for no effect and ±100 for the full control effect. The method, boiled down: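 Fluorescence at 540 nm excitation and 590 nm emission reports ssDNA cytosine deamination by AID, with UDG in the same well. Compound-treated reactions ran 4 hr at room temperature with DJC20/DJC23 substrate, followed by 30 min NaOH treatment.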

Assay [11] in a line: Counterscreen qHTS for small molecule stabilizers of the endoplasmic reticulum resident proteome: GLuc-NoTag assay (AID 1508627).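 Also: SH-SY5Y cells given compound then 100 nM thapsigargin to empty ER calcium; series mostly up to about 76 µM; 0% = thapsigargin alone and -100% = DMSO vehicle control.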 The gist of the method:
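SH-SY5Y cells stably expressing constitutively secreted GLuc (no SERCaMP tag) were pre-incubated 5 h, treated with compound for 19 h, then 100 nM thapsigargin for 4 h at 37C; medium GLuc read by coelenterazine luminescence.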
On the technique in general: The purpose of a counterscreen is to sort out artefacts and off-target activity.

The nature of assay [12]: A High-Content qHTS Against Drug Library for the Identification of Small Molecules that Inhibit DYT1 Early Onset Primary Dystonia-Associated Cell Pathology (AID 1645839; calls by dose curve; also: series mostly up to about 46 µM). The method, boiled down:
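Readout: %pathology, the punctate EGFP-TorsinA distribution from imaging, as the primary channel and cell count as the toxicity counterscreen. HEK293 Flp-In cells expressing delE TorsinA were induced with tetracycline and treated with compound for 48 h.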

Assay [13] is described as follows: qHTS to identify inhibitors of the type 1 interferon - major histocompatibility complex class I in skeletal muscle: primary screen against the NCATS Mechanism Interrogation Plate v5.0 (MIPE) Libary (AID 1347411).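 Also: plate controls were vehicle for no effect and reference inhibitor for full effect; nearly all actives have a fitted effect of over 65% in size.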 The method, boiled down: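 Luminescence from HiBiT-tagged endogenous HLA-B*08:01 served as the MHC class I read-out. CRISPR-engineered C25cl48 human myoblasts received 4.0 ng/ml IFN-beta plus compound for 24 hrs, with an 11-point, 1:3 series topping at 46 uM final.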

Assay [14] in a line: Validation qHTS assay for inhibitors of Activation Induced Cytidine Deaminase (AID): UDG Counterscreen signal (AID 1347427). Also: 0% is about no effect. The method, boiled down:
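Counterscreen read of UDG activity (2 U/mL, 4/3x) in the FRET deamination format with AID (1 uM, 4/3x), DJC20/DJC23 substrates (250 nM, 4x), 4 h at room temperature. NaOH stop, fluorescence at 560 ex/665 em.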

The nature of assay [15]: Confirmatory qHTS for small molecule stabilizers of the endoplasmic reticulum resident proteome: Secreted ER Calcium Modulated Protein (SERCaMP) assay (AID 1508628). Also: series mostly up to about 76 µM; % is scaled to controls: 0 for no effect and ±100 for the full control effect; nearly all actives have a fitted effect of over 40% in size. The gist of the method:
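SH-SY5Y cells stably expressing GLuc-SERCaMP, treated 16 h with compound (primary 1.53, 7.67, 38.3 uM; confirmation 11 concentrations, up to 76.6 uM), then 100 nM thapsigargin for 4 h. Secreted Gaussia luciferase in medium read by coelenterazine luminescence.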

A short description of assay [16]: Cell Viability qHTS for small molecule stabilizers of the endoplasmic reticulum resident proteome (AID 1508629). The conditions noted are these: cell viability counter-screen, 100 nM thapsigargin for final 4 h.

Single-stranded DNA cytosine deaminase (Homo sapiens), sequence (Q9GZX7 whole entry, looked up): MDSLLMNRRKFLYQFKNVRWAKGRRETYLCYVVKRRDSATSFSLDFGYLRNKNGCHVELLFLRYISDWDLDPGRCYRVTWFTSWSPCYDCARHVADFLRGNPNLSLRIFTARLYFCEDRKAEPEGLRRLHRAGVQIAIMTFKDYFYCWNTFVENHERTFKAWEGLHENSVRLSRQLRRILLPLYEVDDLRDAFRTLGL
Calcium and integrin-binding protein 1 (Homo sapiens), sequence (Q99828 whole entry, looked up): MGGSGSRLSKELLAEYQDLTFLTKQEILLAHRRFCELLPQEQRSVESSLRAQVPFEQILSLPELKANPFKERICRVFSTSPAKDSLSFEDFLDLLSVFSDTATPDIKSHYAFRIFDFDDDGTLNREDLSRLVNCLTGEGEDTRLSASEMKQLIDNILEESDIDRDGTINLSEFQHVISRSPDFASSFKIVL

On to `O=C1NC(=O)[C@@]2(CCOc3ccc(F)cc32)N1`, for which the Potency result in assay [1], in [2] and in assay [9] was “inactive” in each case. The call in [3], in assay [4], in [5], in assay [6], in assay [7] and in assay [8] was inactive.

Take `CC(C(O)c1ccc(O)cc1)N1CCC(Cc2ccccc2)CC1` (stereo unspecified): the Potency entry in assay [2], in [10], in [11], in [9] and in assay [12] was “inactive” each time. For the same compound, the outcome in assay [3], in [4], in assay [5], in [6], in assay [7] and in assay [8] was inactive.

Consider `Nc1ncnc2c1ncn2[C@@H]1O[C@H](CO)[C@@H](O)[C@H]1O`, for which the Potency result in assay [2], in assay [13], in [14], in [10], in assay [9] and in assay [12] was “inactive” each time. The result in assay [3], in assay [4], in assay [5], in [6], in assay [7] and in assay [8] was inactive.

With `CNCC(O)c1ccc(O)c(O)c1` (stereo unspecified), the Potency entry in [2], in assay [14] and in assay [10] was “inactive” in each case. Also, the compound was classed as inactive in assay [3], in [4], in assay [5], in assay [6] and in assay [7].

On to `CN(C)CCCN1c2ccccc2Sc2ccc(Cl)cc21`, for which the Potency result in assay [2], in assay [14], in [10] and in [9] was “inactive” in each case. Besides, the compound was called inactive in [3], in [4], in [5], in assay [6], in assay [7] and in assay [8].

Take `CCN(CC)CCOC(=O)C1(C2CCCCC2)CCCCC1`: the Potency result in assay [2], in assay [10], in assay [11], in assay [15], in [9] and in [12] was “inactive” in each case. In addition, the call in assay [3], in assay [4], in assay [5], in assay [6], in assay [7] and in [8] was inactive. The max response in assay [16] was -2.82%.

With `C[C@H]1O[C@@H](n2cc(F)c(=O)[nH]c2=O)[C@H](O)[C@@H]1O`, the Potency result in assay [2], in assay [13] and in assay [9] was “inactive” throughout. The call in [3], in assay [4], in assay [5], in assay [6], in [7] and in assay [8] was inactive.

With `CC(=O)OCC(=O)[C@@]1(O)CC[C@H]2[C@@H]3CCC4=CC(=O)CC[C@]4(C)[C@H]3C(=O)C[C@@]21C`, the Potency entry in [2], in [13], in assay [10], in assay [9] and in assay [12] was “inactive” throughout. Besides, the compound was classed as inactive in assay [3], in [5], in assay [6], in assay [7] and in assay [8].

`O=C1N=C(O)CN1/N=C/c1ccc(-c2ccc([N+](=O)[O-])cc2)o1`: the Potency result in assay [2], in assay [10], in assay [11] and in assay [12] was “inactive” in each case. Further, the compound was called inactive in assay [3], in assay [4], in assay [5], in assay [7] and in assay [8]. Further, in [16], the max response was 30.6%. Further, the Potency in assay [9] is 14.1 µM (active).

As to `COC(=O)C1=C(C)NC(C)=C(C(=O)OC)C1c1ccccc1[N+](=O)[O-]`, the Potency entry in [2], in assay [10] and in assay [12] was “inactive” in each case. The outcome in [3], in [4], in assay [5], in assay [6] and in assay [8] was inactive.
